Laboratory results from PubChem BioAssay (Tox21).
Inconclusive results are not listed. Active and inactive are the calls of the source. Calls follow the shape of the dose curve; as a rule, active = well fitted inhibition curve with a large enough effect in the signal ratio in the repeat runs (not every such curve was filed as active); inconclusive = weak or mixed curves, or effect the other way; inactive = no such curve, though single readings can be large or run the other way; the % refers to the signal ratio.

molecular target: Estrogen receptor beta (Homo sapiens) (UniProt Q92731); test: qHTS assay to identify small molecule antagonists of the estrogen receptor beta (ER-beta) signaling pathway (AID 1259378); conditions: ER-beta-UAS-bla HEK293T, beta-lactamase FRET ratio, 16 h; series mostly up to 92.4 µM; activity, negative = inhibition: at the top concentration
Sequence (Q92731 whole entry, looked up): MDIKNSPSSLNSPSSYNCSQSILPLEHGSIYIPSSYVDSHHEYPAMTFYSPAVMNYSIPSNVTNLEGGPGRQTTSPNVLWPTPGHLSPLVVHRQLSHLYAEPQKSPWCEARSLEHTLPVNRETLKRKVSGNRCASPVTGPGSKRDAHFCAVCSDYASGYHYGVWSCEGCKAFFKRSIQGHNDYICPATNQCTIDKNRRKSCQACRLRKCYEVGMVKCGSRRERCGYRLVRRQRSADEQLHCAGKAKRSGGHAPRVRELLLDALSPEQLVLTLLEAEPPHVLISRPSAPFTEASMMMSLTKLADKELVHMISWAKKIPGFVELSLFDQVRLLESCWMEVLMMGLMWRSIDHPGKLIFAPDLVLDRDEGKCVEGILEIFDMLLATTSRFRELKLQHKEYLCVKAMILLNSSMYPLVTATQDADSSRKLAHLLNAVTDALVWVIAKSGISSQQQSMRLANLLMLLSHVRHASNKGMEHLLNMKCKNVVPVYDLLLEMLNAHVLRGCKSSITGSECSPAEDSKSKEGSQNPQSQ
Procedure, shortened: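 Antagonist mode: compounds added to beta-lactamase reporter HEK293T ER-beta-UAS cells stimulated with E2 (1nM final), 16 hr at 37C. LiveBLAzer B/G FRET substrate, 2 hours room temperature, fluorescence read-out.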
% is scaled to controls: 0 for no effect and ±100 for the full control effect.

Compound	activity, negative = inhibition
CCOc1ccc2c(c1)C(C)CC(C)(C)N2 (configuration not stated)	0.56% (inactive)
O=c1c2ccccc2oc2ccccc12	14.5% (inactive)
Cc1cccc(C)c1NC(=O)CN1CCCC1	-0.488% [at 42.5 µM] (inactive)
Cc1cc(N)n(-c2ccccc2)n1	-13.9% (inactive)
Cc1nc(C)c(C)nc1C	-9.88% (inactive)
O=C(O)c1ccccc1[N+](=O)[O-]	0.858% (inactive)
O=c1[nH][nH]c2ccccc12	-3.13% (inactive)
Cc1c(Cl)cccc1[N+](=O)[O-]	1.16% (inactive)
CCOc1ccccc1O	19.4% (inactive)
O=C(OC1C[C@H]2CC[C@@H](C1)[N+]21CCCC1)C(O)(c1ccccc1)c1ccccc1 (some centres not stated)	11.6% [at 42.5 µM] (inactive)
O=C(O)c1cc(C(=O)O)c(C(=O)O)cc1C(=O)O	14.3% (inactive)
CC/C=C/CCO	4.79% (inactive)
O=C(c1ccc(Cl)cc1)c1ccc(Cl)cc1	2.36% (inactive)
CC/C=C\CCO	7.49% (inactive)
CCCCCCOC(=O)c1ccccc1	-14.2% (inactive)
CC(O)C(C)O (configuration not stated)	0.263% (inactive)
CC1(C)[C@@H]2CC[C@]3(C2)[C@@H]1C(=O)CCC3(C)C	4.35% (inactive)
FC1(F)C(F)(F)C(F)(F)C2(F)C(F)(C1(F)F)C(F)(F)C(F)(F)C1(F)C(F)(F)C(F)(F)C(F)(F)C(F)(F)C12F (configuration not stated)	9.42% (inactive)
NC(=O)c1ccccc1C(N)=O	-11.2% (inactive)
CCCCCO	-0.935% (inactive)
CC(C)(C)c1cc(C=O)cc(C(C)(C)C)c1O	-4.78% [at 42.5 µM] (inactive)
O=C(O)c1ccc(O)c(O)c1	2.73% (inactive)
O=[N+]([O-])c1ccccc1CCO	18.3% (inactive)
CCC(C)CCCC(C)(C)O (configuration not stated)	-4.38% (inactive)
COc1ccc(/C(C)=C/C(=O)O)c(OC)c1	-3.24% [at 42.5 µM] (inactive)
Cc1c(N=C=O)cccc1N=C=O	2.47% (inactive)
CC(C)Cc1nccs1	-4.11% (inactive)
